ERK AVP block – qHTS Assay for Inhibitors of the ERK Signaling Pathway using a Homogeneous Screening Assay. actives 0.99% (n = 72,000). HEK293-V1b, vasopressin-stimulated pERK AlphaScreen. Potency, µM (doses to about 57.5 µM), usual class: inhibitors. AID 995, 2007; note: nearly all actives have a fitted effect of over 55% in size
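V1b-HEK293 cells; cpd 30 min 37C; 25 nM vasopressin 5 min; lyse 10 min; AlphaScreen beads 5 hr RT. Normalized to DMSO basal and 25 nM vasopressin; AC50 by Hill fit.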
CRE-bla Fsk – Cell signaling CRE-BLA (Fsk stim) | CHO CRE-bla reporter (cAMP response element driving beta-lactamase), forskolin EC10, beta-lactamase ratio | Potency, µM (top dose mostly 38.2 µM), usual class: activators | actives 2.5% (n = 71,000); active = well fitted activation curve with a large enough effect in the signal ratio, with a control signal flat, not every such curve was filed as active; inconclusive = small, poorly fitted or top-dose-only effect, or effect the other way, or a change in a side signal; the % refers to the signal ratio
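Modulation of forskolin-driven signalling is measured in CHO cells carrying a CRE-controlled beta-lactamase reporter. Cells are stimulated with EC10 NKH 477 in the presence of titrated compound for 3 h at 37 °C, then loaded with CCF4 for 2 h at room temperature.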
IkB signaling – IkB Signaling. ABC-DLBCL IkBa-CBG/CBR dual luciferase ratio, 4 h; response scale: scaled: untreated 0%, proteasome inhibitor 100%. actives 0.04% (n = 110,000). Potency, µM (highest dose often 57.1 µM); active = well fitted curve in the direction sought with a large enough effect in the signal ratio, not every such curve was filed as active; inconclusive = small, poorly fitted or top-dose-only effect, or a change in a side signal; the % refers to the signal ratio;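 note: the direction sought is a rising ratio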
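Luminescence ratio of IκBα-fused green versus native red beetle luciferase in OCI-Ly3 cells, 4 h post-doxycycline with compound; red signal alone, scaled from basal (0%) to zero light (-100%), flagged nonspecific or cytotoxic effects.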
Imprint erasure – qHTS Assay for Compounds that Induce Erasure of Genomic Imprints; mouse ES Peg3-LacZ reporter, beta-gal luminescence, 40 h; actives 0.02% (n = 110,000); AID 1948, 2009; Potency, µM (titrated, usually from 60.7 µM), actives largely listed as activators
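Readout: BetaGlo luminescence (5 min, room temp) for LacZ from the normally silent maternal Peg3 allele in female Peg3LacZ-Neo ES cells. Cells 300/well, 40 h, 37C, 5% CO2. Data normalized per plate to negative controls.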
Of the large screens only hits and unclear results are named; the others gave an inactive call. This excerpt belongs to a sample that is enriched for hits. Unless noted, calls come from the whole dose curve; as a rule, active = well fitted curve in the direction sought with a large enough effect; inconclusive = small, poorly fitted or top-dose-only effect, or another doubt; inactive = no such curve, though single readings can be large; an effect the other way counts as inactive or inconclusive.

CCOC(=O)N1CCN(C(=O)c2cccn3c(=O)c4sccc4nc23)CC1	CRE-bla Fsk inconclusive
COc1ccc(-c2oc3ncnc(NCCN4CCOCC4)c3c2-c2ccc(OC)cc2)cc1	Imprint erasure inconclusive
CCOC(=O)CSc1nc(-c2ccc(OC)cc2)cc(C(F)(F)F)c1C#N	none (no result: ERK AVP block, CRE-bla Fsk)
CCOC(=O)c1c(NC(=O)OC)sc(C(=O)N(C)C)c1C	ERK AVP block inconclusive, CRE-bla Fsk 4µM
CCC/C=C(\CCC)C(NS(=O)(=O)c1ccccc1)c1ccc(C(F)(F)F)cc1 (stereo not drawn)	CRE-bla Fsk 2µM (no result: IkB signaling)
O=C(Nc1nc(-c2nc3ccccc3s2)cs1)C1COc2ccccc2O1 (stereo not drawn)	CRE-bla Fsk 3.98µM, IkB signaling inconclusive (no result: ERK AVP block)
O=C(CSc1nnc(-c2ccco2)n1-c1ccccc1)N1CCOCC1	CRE-bla Fsk inconclusive
Cc1ccc(C)c(N2CCN(C(=O)c3ccc(NS(=O)(=O)c4c(C)noc4C)cc3)CC2)c1	CRE-bla Fsk inconclusive, IkB signaling inconclusive
CSc1nc(N)c(C#N)c(-c2ccc(Cl)cc2)c1C#N	ERK AVP block inconclusive, CRE-bla Fsk inconclusive, IkB signaling inconclusive
Cc1[nH]nc2c1C(c1ccc3c(c1)OCO3)C(C#N)=C(N)O2 (stereo not drawn)	none
COC(=O)C/C=C\[C@@H](C)[C@@H](/C=N\O[C@@H](C)CN1CCCc2nc(C)c(C)cc21)OC	none (no result: CRE-bla Fsk, IkB signaling, Imprint erasure)
O=C(c1ccccc1)c1nc[nH]c1C(=O)Nc1ccccn1	ERK AVP block inconclusive, CRE-bla Fsk 10µM
Nc1nc2c(c(=O)[nH]1)N=C(CNc1ccc(C(=O)NC(CCC(=O)O)C(=O)O)cc1)CN2 (stereo not drawn)	none (no result: CRE-bla Fsk, IkB signaling)
Cn1c(-n2c(CCN3C(=O)c4ccccc4C3=O)nc3ccccc3c2=O)nc2ccccc21	CRE-bla Fsk 3.16µM, IkB signaling inconclusive
CCCCCn1c(Sc2ncccn2)nc2c1c(=O)[nH]c(=O)n2C	ERK AVP block inconclusive
N#CCCn1c(=O)cnc2cnc(OCc3ccccc3)nc21	CRE-bla Fsk 13µM (no result: Imprint erasure)
COc1ccc(S(=O)(=O)N2c3ccc(Cl)cc3[C@](O)(c3ccccc3Cl)[C@@H]2C(=O)N2CCC[C@H]2C(N)=O)cc1OC	ERK AVP block 4µM (no result: CRE-bla Fsk, IkB signaling)
O[C@@H]1[C@@H]2c3cc4c(cc3CN3CCC(=C[C@@H]1O)[C@H]23)OCO4	ERK AVP block inconclusive, CRE-bla Fsk 0.794µM, IkB signaling inconclusive
O=c1n(Cc2ccccc2Cl)c2sc3c(c2c2ncnn12)CCCC3	CRE-bla Fsk 0.2µM
O=C(O)C[C@@H]1CCCc2ccccc2[C@H]1O	none (no result: Imprint erasure)
N#Cc1c(/N=C/c2cccs2)sc2c1CCCCC2	ERK AVP block 15.8µM
COc1cc(-c2nnc(-c3ccc(S(=O)(=O)c4ccccc4)cc3)o2)cc(OC)c1OC	CRE-bla Fsk 4µM
C[C@@H](c1ccccc1)N1C(=O)[C@H]2[C@@H]3[C@H](O)C=CC(=O)[C@H]3CC[C@H]2C1=O	none (no result: CRE-bla Fsk, IkB signaling, Imprint erasure)
Cc1nc2sc3c(c2c2nc(-c4ccco4)nn12)CC(C)(C)OC3	CRE-bla Fsk 3.16µM
COc1ccc(OC)c(S(=O)(=O)n2ccnc2)c1	none (no result: ERK AVP block)
Cn1c(-c2ccc(F)cc2)cnc1NCc1ccccc1	ERK AVP block 25.1µM, IkB signaling inconclusive
O=C(O)CCCC(=O)Nc1nc(-c2ccccc2)cs1	IkB signaling inconclusive
COC(=O)c1ccc(NC(=O)C2CCCN2S(=O)(=O)c2ccc(C)cc2)cc1 (stereo not drawn)	ERK AVP block 25.1µM
CCCCC[C@H](CC(=O)NO)C(=O)N[C@@H](C(=O)N1CCC[C@H]1CO)C(C)C	CRE-bla Fsk inconclusive (no result: Imprint erasure)
COc1cccc(-c2nn(C)c3sc(C(=O)NCCc4ccc(Cl)cc4)cc23)c1	IkB signaling inconclusive (no result: ERK AVP block, CRE-bla Fsk)
O=C(CS(=O)(=O)c1ccccc1)Nc1nc(-c2ccccc2)cs1	ERK AVP block 39.8µM
CCCn1c(=NC(=O)c2ccco2)c(C(=O)OCC)cc2c(=O)n3ccccc3nc21	CRE-bla Fsk 7.94µM
CC(=O)Nc1ccc(S(=O)(=O)NC(CC(=O)O)c2ccc(OC(C)C)cc2)cc1 (stereo not drawn)	none
COc1cc(-c2nc(-c3ccccn3)no2)cc(OC)c1OC	CRE-bla Fsk 1.26µM, IkB signaling inconclusive
Nc1c(S(=O)(=O)c2cccc(Cl)c2)c2nc3ccccc3nc2n1CCN1CCOCC1	CRE-bla Fsk 13µM
O=C(Cn1cnc2c(nnn2-c2ccccc2)c1=O)NCCc1ccccc1	CRE-bla Fsk 12.6µM (no result: ERK AVP block)
O=C1C=C[C@@H](O)[C@H]2[C@@H]3C(=O)N(c4cccc(Oc5ccccc5)c4)C(=O)[C@@H]3CC[C@H]12	none (no result: CRE-bla Fsk, IkB signaling, Imprint erasure)
CCCCNC(=O)CS(=O)Cc1nc(-c2ccc(C)cc2)oc1C (stereo not drawn)	none

Screens from PubChem BioAssay.
